# High-throughput results from PubChem.
# EPAC1 antag = qHTS for Antagonist of cAMP-regulated guanine nucleotide exchange factor 3 (EPAC1): primary screen | 360,000 compounds, 0.14% hits | AID 720709, 2013 | EPAC1 GEF assay, Rap1b-BODIPY-GDP exchange fluorescence | Potency, µM (doses to about 115 µM), inactives show at the top dose activity change, negative = inhibition, most hits filed as inhibitors | Rap guanine nucleotide exchange factor 3 (Homo sapiens), O95398;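 note: potency is the fitted concentration of half-maximal effect; plate controls were vehicle for no effect and positive control for full effect; nearly all actives have a fitted effect of over 50% in size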
# Target sequence (O95398 whole entry, looked up): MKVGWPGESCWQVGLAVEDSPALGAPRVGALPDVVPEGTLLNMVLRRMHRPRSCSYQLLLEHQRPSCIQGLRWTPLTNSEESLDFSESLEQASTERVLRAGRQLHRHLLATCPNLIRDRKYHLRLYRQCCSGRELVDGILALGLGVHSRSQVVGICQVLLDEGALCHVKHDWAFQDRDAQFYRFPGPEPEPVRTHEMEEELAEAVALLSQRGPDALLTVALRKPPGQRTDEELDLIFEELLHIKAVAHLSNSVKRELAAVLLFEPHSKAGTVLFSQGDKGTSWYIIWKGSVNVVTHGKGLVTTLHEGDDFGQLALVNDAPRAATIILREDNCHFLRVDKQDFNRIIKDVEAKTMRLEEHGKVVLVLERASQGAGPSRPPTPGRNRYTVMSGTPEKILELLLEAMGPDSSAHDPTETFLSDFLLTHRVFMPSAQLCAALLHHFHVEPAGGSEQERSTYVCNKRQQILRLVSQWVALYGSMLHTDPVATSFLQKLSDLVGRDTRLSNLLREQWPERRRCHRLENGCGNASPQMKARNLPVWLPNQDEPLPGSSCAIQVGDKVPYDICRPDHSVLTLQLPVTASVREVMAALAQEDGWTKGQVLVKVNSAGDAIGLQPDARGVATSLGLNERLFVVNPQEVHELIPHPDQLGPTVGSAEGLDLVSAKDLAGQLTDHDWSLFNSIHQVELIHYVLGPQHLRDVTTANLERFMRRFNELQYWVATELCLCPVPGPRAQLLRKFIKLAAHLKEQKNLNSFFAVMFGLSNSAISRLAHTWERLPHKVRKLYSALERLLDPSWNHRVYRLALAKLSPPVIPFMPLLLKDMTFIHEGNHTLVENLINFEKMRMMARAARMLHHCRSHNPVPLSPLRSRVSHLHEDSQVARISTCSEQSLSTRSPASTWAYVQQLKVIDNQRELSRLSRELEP
# EPAC2 ag = qHTS for Agonist of cAMP-regulated guanine nucleotide exchange factor 4 (EPAC2): primary screen; 360,000 compounds, 0.079% hits; EPAC2 activation, biochemical qHTS; response scale: 100% = 6.5 mM cAMP response; AID 720711, 2013; Rap guanine nucleotide exchange factor 4 (Homo sapiens), Q8WZA2; Potency, µM (titrated, usually from 154 µM), inactives show at the highest dose activation, most hits filed as activators; note: potency is the fitted concentration of half-maximal effect; nearly all actives have a fitted effect of over 50% in size
#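 In this primary screen, activation is scored as increased exchange of BODIPY-GDP from Rap1B by 100 nM EPAC2, with 50 uM GDP as competitor. Signal is normalized to the 6.5 mM cAMP agonist control.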
# EPAC2 antagonist = qHTS for Antagonist of cAMP-regulated guanine nucleotide exchange factor 2 (EPAC2): primary screen; Rap guanine nucleotide exchange factor 4 (Homo sapiens), Q8WZA2; EPAC2 GEF exchange of Rap1B-BODIPY-GDP, fluorescence; Potency, µM (doses to about 114 µM), for inactives: at the highest dose activity, negative = inhibition, hits mostly inhibitors; 360,000 compounds, 0.18% hits; AID 720708, 2013; note: potency is the fitted concentration of half-maximal effect; % is set by controls: 0 for no effect and ±100 for the full control effect; nearly all actives have a fitted effect of over 45% in size
# Coupling enz = qHTS Assay for Inhibitors of Fructose-1,6-bisphosphate Aldolase from Giardia Lamblia: Coupling assay counterscreen; 290,000 compounds, 0.67% hits; activity change, negative = inhibition, % at 58.2 µM, hits read low; coupling enzyme system counterscreen, AmpLite Red fluorescence; in the data active = activity change below about -30%; note: % is set by controls: 0 for no effect and ±100 for the full control effect
#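 Counterscreen of the coupled detection system alone, without aldolase: glyceraldehyde-3-phosphate coupling enzymes plus AmpLite Red readout. Compounds at 57.5 uM final, 10 min RT preincubation, 20 min RT reaction, fluorescence 525/598 nm.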
# USP1 inh = Inhibitors of USP1/UAF1: Primary Screen. Ubiquitin carboxyl-terminal hydrolase 1 (Homo sapiens), O94782. recombinant USP1/UAF1, Ub-Rhodamine cleavage fluorescence. Potency, µM (series often up to 57.1 µM), for inactives: at the top dose activity change, negative = inhibition, actives largely listed as inhibitors. 390,000 compounds, 0.23% hits. AID 743255, 2014; note: potency is the fitted concentration of half-maximal effect; % is set by controls: 0 for no effect and ±100 for the full control effect; nearly all actives have a fitted effect of over 60% in size
#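 Step one: compound is pinned into 1nM USP1/UAF1 in HEPES pH 7.8 buffer with TCEP. Step two: 15 min room-temperature incubation. Step three: Ub-Rho (150nM final) starts cleavage, tracked by fluorescence over six one-minute reads.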
# EPAC1 ag = qHTS for Agonist of cAMP-regulated guanine nucleotide exchange factor 3 (EPAC1): primary screen. EPAC1 agonist qHTS, biochemical assay; response scale: 100% = response to 6.5 mM cAMP. Potency, µM (series often up to 154 µM), for the others: at the top dose activation, usual class: activators. 360,000 compounds, 0.073% hits; note: potency is the fitted concentration of half-maximal effect; nearly all actives have a fitted effect of over 60% in size
#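 Nucleotide exchange by EPAC1 (100 nM) on Rap1B–BODIPY-GDP (250 nM) in the presence of 50 uM GDP is tracked fluorescently at 480/540 nm over 30 min. Signals are normalized to a 6.5 mM cAMP control.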
# * hit, by the source's call; ? = inconclusive; · = no result given; ! = a repeat was not active; [ ] = remark or other dose. This is a sample that favours compounds with a hit; in the whole collection about 0.87% have one here. Unless noted, calls come from the whole dose curve; as a rule, active = well fitted curve in the direction sought with a large enough effect; inconclusive = small, poorly fitted or top-dose-only effect, or another doubt; inactive = no such curve, though single readings can be large; an effect the other way counts as inactive or inconclusive.
SMILES,EPAC1 antag,EPAC2 ag,EPAC2 antagonist,Coupling enz,USP1 inh,EPAC1 ag
O=[N+]([O-])c1ccc(C=Nc2cccc3ccccc23)s1,-19%,8%,1%,-28,14µM*,5%
COCCn1c(SCC(=O)Nc2nnc(C)s2)nnc1-c1cc2ccccc2cc1O,5%,4%,-5%,-44*,-3%,9%
C/C(=N\NS(=O)(=O)c1ccccc1)c1cc(Cl)cc(Cl)c1O,18µM*,4%,?,14,-9%,-11%
Cc1[nH]c2ccc3c(ncn3CCC#N)c2c1C,-8%,-3%,-1%,-36*,2%,5%
COC(=O)c1ccc([C@H]2Nc3ccc(S(=O)(=O)Nc4ccc(F)cc4)cc3[C@H]3C=CC[C@H]32)cc1,·,·,·,·,-2%,·
CC(=O)C1=C(C)OC(N)=C(C#N)C1c1ccco1 (stereo not given),4%,-2%,-7%,-16,-9%,7%
O=C(NCCOc1ccc(F)cc1)c1ccccc1SCc1ccccc1,-7%,9%,50µM*,3,-12%,16%
COc1cccc(F)c1C(=O)NC(=O)Nc1ccc2nc(C)oc2c1,0%,17%,8%,-31*,?,15%
CN1CCc2nc(SCC(=O)Nc3ccc(OC(F)(F)F)cc3)c(C#N)c(-c3cccs3)c2C1,-14%,-21%,-9%,-51*,6%,-32%
O=C1NNC(c2ccccc2)=N/C1=C\c1ccccc1Cl,40µM*,26%,?,-15,18µM*,2%
Cc1ccc(S(=O)(=O)c2c(C)cc(C)nc2N2CCCC2)cc1,-17%,7%,?,-2,1%,3%
O=C(COC(=O)CNC(=O)c1ccco1)Nc1ccccc1OC(F)F,4%,10%,-1%,3,-8%,9%
Nc1ccc(N2CCOCC2)c2nonc12,?,14%,?,-48*,18µM*,0%
CCN1C[C@@H]2[C@@H]3C(=O)N(C)C(=O)[C@@H]3[C@](C)(C1=O)N2C(=O)c1ccc(Cl)cc1,5%,10%,2%,·,-18%,1%
Cn1c(/N=C/c2c(O)ccc3ccccc23)nc2ccccc21,-28%,-14%,?,-79*,?,-2%
O=C(NNc1cc(N2CCOCC2)nc(N2CCOCC2)n1)c1ccc([N+](=O)[O-])cc1,?,18%,?,-54*,32µM*,3%
C=CCNC(=S)Nc1ccc2nsnc2c1,?,7%,-1%,-23,-5%,12%
CN(Cc1ccccc1)S(=O)(=O)c1ccc(OCC(=O)NCc2ccncc2)cc1,-4%,10%,-7%,0,-19%,5%
O=C(O)COc1c(Cl)cc(/C=C2\NC(=O)NC2=O)cc1Br,-5%,-1%,2%,0,-16%,5%
Cc1nc(NC(=O)c2ccc(Cl)cc2)sc1Cc1ccc2c(c1)OCO2,-19%,1%,-4%,1,-24%,0%
COc1ccc(S(=O)(=O)Nc2ccc(O)c(Sc3ncn[nH]3)c2)cc1,9%,9%,7%,-6,-9%,12%
CCc1cc(=O)oc2cc(C)cc(OCC(=O)N[C@@H](CSCc3ccccc3)C(=O)O)c12,-16%,7%,56µM*,7,10%,-20%
CC1(OC(=O)C2CCCC2)C(=O)C=C2C=C(c3ccsc3)N(C3CCCC3)C=C2C1=O (stereo not given),-12%,-1%,-6%,-32*!,?,0%
COC(=O)CCC(=O)OC1(C)C(=O)C2=CN(Cc3ccc4c(c3)OCO4)C(c3ccc(OC)cc3)=CC2=C(Br)C1=O (stereo not given),-16%,9%,-4%,-3,-18%,-18%
CC(=O)c1ccc(NC(=S)N2CCCC(C(F)(F)F)C2)cc1 (stereo not given),?,0%,-1%,4,-16%,-10%
SMILES,EPAC1 antag,EPAC2 ag,EPAC2 antagonist,Coupling enz,USP1 inh,EPAC1 ag
CCCCn1c(=S)[nH]c2ccc(N3CCOCC3)cc2c1=O,·,·,·,0,·,·
O=C1C=C(N2CCCCC2)c2ccccc2C1=O,45µM*,17%,35µM*,·,7.9µM*,17%
O=C(O)c1ccc(C[n+]2c(-c3ccccc3)csc2Nc2ccccc2)cc1,4%,-10%,-4%,11,-15%,-8%
CC(=O)NC(c1ccco1)c1ccc2cccnc2c1O (stereo not given),-11%,8%,-3%,0,-4%,-2%
CN1CCN(C(=O)c2sc(=S)n(-c3ccccc3)c2N)CC1,1%,0%,0%,-48*,-8%,6%
CC(C)(C)c1ccc(C(=O)N/C(=C\c2ccco2)C(=O)Nc2ccccc2C(=O)O)cc1,-22%,-5%,15%,0,-20%,-5%
Cc1ccc(CNc2ccc3c(c2)OCO3)cc1,9%,-7%,9%,-37*,28µM*,2%
CCn1c(=O)c2ccccc2n(Cc2ccc([N+](=O)[O-])cc2)c1=O,-21%,4%,-12%,5,-6%,2%
COc1ccccc1OCCCn1cc(C#N)c2ccccc21,-3%,?,-4%,-32*,-6%,22%
CC[n+]1c(/C=C/C=C/N(C(C)=O)c2ccccc2)sc2ccccc21,18%,100µM*,92%,-6,32µM*,?
O=C(O)c1cccc(N2C(=O)c3cc([N+](=O)[O-])cc4cc([N+](=O)[O-])cc(c34)C2=O)c1,-10%,7%,50µM*,-20,-20%,-4%
CCCCCCCC(=O)NC1=NC(=O)C(C)(C)S1,-4%,-6%,0%,3,-16%,10%
COc1cc2c(cc1O)CC[n+]1cc3c(OC)c(OC)ccc3cc1-2,-29%,1%,22%,-9,-29%,-26%
Oc1ccc2ccccc2c1N=Nc1ccccc1F,1%,5%,-7%,-23,-14%,6%
O=c1c(N2CCOCC2)c(N2CCOCC2)c1=O,-9%,1%,0%,-2,-27%,-1%
O=C(NCCNCc1ccccc1)c1ccco1,?,-7%,-14%,·,-19%,-5%
CCOC(=O)c1cc2c(ccn2C)n1CC(=O)N1CCN(c2cccc(C(F)(F)F)c2)CC1,56µM*,-14%,?,-33*,-20%,-29%
N#C/C(=C\N1CCN(Cc2ccc3c(c2)OCO3)CC1)c1nc2ccccc2s1,-3%,10%,8%,0,32µM*,3%
